# Reference: PubChem BioAssay (NCATS)
# Values without a mark were called inactive. Activity calls are given as the source filed them. The call rests on the fitted dose curve; in most records, active means well fitted curve in the direction sought with a large enough effect; inconclusive means small, poorly fitted or top-dose-only effect, or another doubt; inactive means no such curve, though single readings can be large or run the other way.
# Biological target: alpha-glucosidase (Oryza sativa, rice) (UniProt Q653V4)
# Assay: Counterscreen for Glucocerebrosidase Inhibitors: qHTS Assay for Rice alpha-Glucosidase at pH 5.0 (AID 997);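 further: 0% = full activity with enzyme and -100% = basal without enzyme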
# Conditions: rice alpha-glucosidase enzyme activity; series mostly up to 76.9 µM; activity change, negative = inhibition: at the top concentration
# Source text: NIH Chemical Genomics Center [NCGC]
# NIH Molecular Libraries Screening Centers Network [MLSCN]
# PI Name: Zheng, Wei [NIH]
# Alpha-glucosidase is responsible for hydrolysis of terminal, non-reducing 1,4-linked alpha-D-glucose residues with release of alpha-D-glucose. It is a lysosomal hydrolase that is required for the degradation of a small percentage (1-3%) of cellular glycogen in human. Deficiency of this enzyme results in glycogen-storage disease type II (GSDII), also referred to as Pompe disease, an autosomal recessive disorder. Structurally normal glycogen is accumulated in lysosomes and cytoplasm in affected patients, primarily in muscle tissues. Excessive glycogen storage within lysosomes may interrupt normal functioning of other organelles and leads to cellular injury. In turn, this leads to enlargement and dysfunction of the entire organ involved (eg, cardiomyopathy and muscle weakness).
# It has reported that the improper folding and trafficking of alpha-glucosidase resulted from the genetic mutations may account for a significant number of Prope patients. […] We optimized this alpha-glucosidase assay in 1536-well plate format for identifying the novel small molecule inhibitors with the structures other than the sugar analogs in order to develop the new pharmacological chaperones.
# NCGC Assay Protocol Summary:
# This is a fluorogenic enzyme assay with 4-methylumbelliferyl-alpha-D-pyranoside as the substrate and rice alpha-glucosidase as the enzyme preparation. Upon the hydrolysis of this fluorogenic substrate, the resulting product, 1. 4-methyllumbelliferone, can be excited at 365 nm and emits at 440 nm which can be detected by a standard fluorescence plate reader. Data were normalized to the controls for basal activity (without enzyme) and 100% activity (with enzyme). In the AC50 values were determined from concentration-response data modeled with the standard Hill equation.
# Assay buffer: 50 mM citric acid, 0.005% Tween-20, pH 5.0. (pH 5.0 is an optimal condition for this enzyme assay)
# 1536-well assay protocol for the human alpha-glucosidase:
# (1) Add 2 ul/well of enzyme (4 nM final)
# (2) Add 23 nL compounds in DMSO solution. The final titration was 0.7 nM to 77 uM.
# (3) Add 1 ul of substrate (400 uM final)
# (4) Incubate at room temperature for 20 min.
# (5) Add 2 ul stop solution (1M NaOH and 1M Glycine mixture, pH 10)
# (6) Detect the assay plate in a ViewLux plate reader (PerkinElmer) with Ex=365 nm and Em=440nm.
# Keywords: Alpha-glucosidase, Prope Disease, pharmacological chaperone, chaperone therapy, high throughput screening, alpha-glucosidase inhibitor, MLSMR, MLSCN, NIH Roadmap, qHTS and NCGC
Structure (SMILES),"activity change, negative = inhibition [%]",outcome
CC(C)CN(C)c1nc(N)c(C(=O)N=C(N)N)nc1Cl,0.862,–
OC[C@H]1O[C@@H](n2cnc3c(NCCc4ccccc4)ncnc32)[C@H](O)[C@H]1O,-1.23,–
COc1ccc2c(c1)c(CC(=O)O)c(C)n2Cc1ccc(F)cc1,0.448,–
CC(=O)NCCc1ccc(O)c(O)c1,-7.16,–
NCCNC(=O)c1ccc(Cl)cc1,0.721,–
Oc1ccc(/C=C\c2cc(O)cc(O)c2)cc1,2.43,–
COC(=O)c1c(-c2cc(OC)c(OC)c(OC)c2)c2ccc(OCc3ccccn3)cc2c(=O)n1-c1ccc(N)cc1,-8.46,–
CCn1c(=O)c2[nH]c(-c3ccccc3)nc2n(CC)c1=O,-0.284,–
CCCC(=O)NCCc1c2n(c3ccc(OC)cc13)Cc1ccccc1-2,-0.912,–
CN(CCOc1ccc(C[C@H](Nc2ccccc2C(=O)c2ccccc2)C(=O)O)cc1)c1ccccn1,-5.49,–
CCSC(N)=Nc1ccc(C(F)(F)F)cc1,-1.86,–
NCCCCNS(=O)(=O)c1cccc2c(Cl)cccc12,-6.17,–
O=C(Cc1ccc(Cl)c(Cl)c1)OCCN1CCCC1,-3.3,–
CCCNC[C@H](O)COc1ccccc1C(=O)CCc1ccccc1,–,inactive
NCCC(=O)NCCc1cnc[nH]1,-1.35,–
N=C1Sc2ccccc2C2=NCCCN12,-0.177,–
N=C(N)SCCc1cccc(CCSC(=N)N)c1,-2.07,–
NC(=NCCC[C@H](N)C(=O)O)NO,-2.13,–
